Measurements reported in ChEMBL document CHEMBL4513135, “CO-ADD screening of IQOG CSIS (Spain) compounds”.
Values joined by “and” are separate entries in the source; they are usually repeats but may differ in a detail not shown here. Identical values can stand only once. Potency and affinity values are given separately.

What was measured:
[1] = tested on: Klebsiella pneumoniae; settings: Concentration 32 ug.mL-1, ASSAY_TEST Inhibition of Bacterial Growth, detection method Absorption (OD600), MEDIA CAMHB, plate type 384well, NBS, CORNING #3640, time 18 hr
[2] = tested on: Candida albicans; settings: 32 ug/mL
[3] = tested on: Cryptococcus neoformans; settings: Concentration 32 ug.mL-1, ASSAY_TEST Inhibition of Fungal Growth, detection method Resazurin, Absorption (OD600-OD570), plate type 384well, NBS, CORNING #3640

Row | Structure (SMILES) | Inhibition [1] | Inhibition [2] | Inhibition [3] | Inhibition ([1]; 32 ug/mL) | Inhibition ([3]; 32 ug/mL)
1 | Cc1ccc(C2CC2(N)C(=O)O)cc1.Cl (stereo not drawn) | 13.97% | 1.46% | -7.69% | – | –
2 | COc1nc2nc3c(c(N)c2cc1C#N)CCCC3.Cl | 10.99% | 1.08% | -96.28% | – | –
3 | CCOc1nc(N)c(C#N)cc1C#N.Cl | -1.63% | 2.86% | -26.15% | – | –
4 | COc1ccc2cc(C3C4=C(CC(C)(C)CC4=O)Oc4nc5c(c(N)c43)CCCCC5)c(Cl)nc2c1 (stereo not drawn) | 4.86% | 23% | -4.18% | – | –
5 | COc1cccc(C2c3c(nc4c(c3N)CCCC4)Oc3ccc4ccccc4c32)c1 (stereo not drawn) | 7.83% | -0.15% | -0.19% | – | –
6 | C#CCNc1nc(Cl)c(C#N)c(-c2ccccc2)c1C#N | -23.73% | 1.27% | -7.07% | – | –
7 | COc1ccc2cc(C3C4=C(CC(C)(C)CC4=O)Oc4nc5c(c(N)c43)CCC5)c(Cl)nc2c1 (stereo not drawn) | 7.42% | 10.1% | -1.53% | – | –
8 | C#CCN(C)Cc1cc2cc(OCCC3CCN(Cc4ccccc4)CC3)ccc2n1C.Cl | 16.32% | 3.09% | -83.46% | – | –
9 | COc1cc(CCC(N)=O)ccc1O | 11.33% | -0.74% | -2.02% | – | –
10 | COc1cccc(C2C(C#N)=C(N)Oc3[nH]nc(C)c32)c1 (stereo not drawn) | 26.54% | 0.08% | -0.28% | – | –
11 | CCOC(=O)C1=C(C)OC(N)=C(C#N)C1c1cccnc1 (stereo not drawn) | 0.99% | 0.38% | -18.71% | – | –
12 | Cc1nc2c3c(C)nn(-c4ccccc4)c3ncn2n1 | 13.92% | -0.04% | -2.13% | – | –
13 | CCOC(=O)/C(=C\c1ccccc1)C(=O)c1ccccc1 | -3.55% | 3.73% | -2.93% | – | –
14 | Cn1c(CO)cc2cc(OCCCC3CCN(Cc4ccccc4)CC3)ccc21 | -2.86% | 2.07% | -53.31% | – | –
15 | COc1cc(C2CC2(N)C(=O)O)ccc1O (stereo not drawn) | 3.5% | -0.44% | -0.8% | – | –
16 | N#CC1=C(N)Oc2c(ccc3ccccc23)C1c1ccc(Cl)c(Cl)c1 (stereo not drawn) | -23.32% | 1.53% | -2.77% | – | –
17 | CCOC(=O)C1=C(C)OC(N)=C(C#N)C1c1ccccc1 (stereo not drawn) | 11.23% | 6.07% | -42.71% | – | –
18 | CC1=C(CO)C(c2ccc(C#N)cc2)C(C#N)=C(N)O1 (stereo not drawn) | 10.02% | 5.46% | -8.41% | – | –
19 | CC(C)(C)OC(=O)Nc1ccc(Br)cn1 | 23.74% | 1.83% | -55.05% | – | –
20 | COc1ccc2c(c1)cc(CN(C)Cc1cn(Cc3ccccc3)nn1)n2C | 5.47% | 2.23% | -55.57% | – | –
21 | N#Cc1c(Cl)nc(Cl)c(C#N)c1-c1ccccc1 | 19.31% | 34.6% | -43.27% | – | –
22 | N#Cc1c(NC2CCC(Cc3ccccc3)CC2)nc(NC2CCN(Cc3ccccc3)CC2)c(C#N)c1-c1ccccc1 (stereo not drawn) | -7.01% | 2.46% | -20.4% | – | –
23 | C=CCNc1nc(N)c(C#N)cc1C#N | 12.19% | 3.01% | -39.35% | – | –
24 | C#CCN(C)Cc1cc2cc(OCc3ccc(OC)c4ncccc34)ccc2n1C | -13.41% | 6.72% | -26.86% | – | –
25 | COc1ccc2c(ccn2C)c1 | 14.15% | 1.33% | -1.95% | – | –
26 | COc1nc(NC(C)=O)c(C#N)c(-c2ccccc2)c1C#N | 12.51% | 2.3% | -37.64% | – | –

Row | Structure (SMILES) | Inhibition [1] | Inhibition [2] | Inhibition [3] | Inhibition ([1]; 32 ug/mL) | Inhibition ([3]; 32 ug/mL)
27 | O=C1SC(SCc2ccccc2)=NC1=Cc1cccc(OCc2ccccc2)c1 | -15.18% | 0.84% | -8.61% | – | –
28 | CC#CCN(Cc1ccccc1)c1nc(N)c(C#N)cc1C#N | -9.03% | 3.48% | -21.6% | – | –
29 | Cl.NC1(C(=O)O)CC1c1ccccc1 (stereo not drawn) | 9.92% | 1.66% | -5.74% | – | –
30 | C#CCN(C)Cc1cc2cc(OCCCCC3CCN(Cc4ccccc4)CC3)ccc2n1C | 10.12% | 2.73% | -48.77% | – | –
31 | CS(=O)(=O)O[C@H]1CC[C@H](OS(C)(=O)=O)CC1 | 13.68% | 3.52% | -30.83% | – | –
32 | CCOc1nc(N)c(C#N)cc1C#N | 12.55% | 44.3% | -83.12% | – | –
33 | CSC1=NC(=Cc2cn(C)c3ccccc23)C(=O)N1C | -7.62% | 1.89% | -7.7% | – | –
34 | O=C1NC(=O)C(=Cc2ccccc2)N1 | 12.73% | -0.05% | -1.42% | – | –
35 | COc1nc2nc3c(c(N)c2cc1C#N)CN(Cc1ccccc1)CC3 | 8.31% | 1.24% | -69.67% | – | –
36 | Nc1c2c(nc3c1C(c1ccc([N+](=O)[O-])cc1)c1ccc4ccccc4c1O3)CCCC2 (stereo not drawn) | -17.7% | -1.86% | -5.85% | – | –
37 | COc1ccc2c(c1)cc(CN(C)C)n2C | 9.15% | -0.31% | -1.62% | – | –
38 | COc1cc(C2c3c(nc4c(c3N)CCCC4)Oc3ccc4ccccc4c32)cc(OC)c1OC (stereo not drawn) | 23.56% | 1.11% | -4.42% | – | –
39 | N#Cc1ccc(Br)cc1N | 26.43% | 18% | -4.02% | – | –
40 | O=C(NNCc1ccco1)c1cc2ccccc2[nH]1 | 1.78% | -0.84% | -3.8% | – | –
41 | C=CCNc1[nH]c2ccc(O)cc2c1C#N | 7.13% | 2.34% | -48.34% | – | –
42 | N#Cc1c(N)nc(N2CCCCC2)c(C#N)c1-c1ccccc1 | 2.6% | 1.97% | -31.47% | – | –
43 | N#Cc1cc(C#N)c(NC2CCN(Cc3ccccc3)CC2)nc1N | – | 1.61% and 2.76% | – | 9.31% and 4.29% | -42.03% and -48.76%
44 | N#Cc1c(N)nc2[nH]nc(N)c2c1-c1ccccc1 | 17.63% | 0.49% | -62.75% | – | –
45 | O=C(N/N=C/c1c[nH]c2ccccc12)c1ccc(Cl)cc1 | 14.79% | 0.77% | -0.09% | – | –
46 | COc1nc(N)c(C#N)cc1C#N | 5.43% | 3.36% | -30.91% | – | –
47 | O=C1SC(SCc2ccccc2)=NC1=Cc1ccccc1 | 8.07% | 1.92% | -3.98% | – | –
48 | NNC(=O)C1(NC(=O)c2ccccc2)CC1c1cccc(O)c1 (stereo not drawn) | 19.56% | 0.45% | -0.7% | – | –
49 | N#CC1=C(N)Oc2c(ccc3ccccc23)C1c1ccc(O)cc1 (stereo not drawn) | 6.16% | 0.86% | -59.36% | – | –
50 | NC(=O)c1cc2cc(OCc3ccccc3)ccc2[nH]1 | 5.14% | 6.4% | -61.34% | – | –
51 | CC(C)(C)OC(=O)Nc1ncccc1Br | 19.74% | 1.17% | -55.01% | – | –
52 | N#Cc1cc(Br)cc(Br)c1N | -0.57% | 4.77% | -9.46% | – | –

Row | Structure (SMILES) | Inhibition [1] | Inhibition [2] | Inhibition [3] | Inhibition ([1]; 32 ug/mL) | Inhibition ([3]; 32 ug/mL)
53 | O=Cc1c[nH]c2ccccc12 [3-FORMYLINDOLE] | 22.42% | 1.76% | -4.21% | – | –
54 | N#Cc1c(N)nc(N)c(C#N)c1-c1ccccc1 | 13.82% | 1.47% | -29.88% | – | –
55 | c1ccc(-c2nc3c4cnn(-c5ccccc5)c4ncn3n2)cc1 | 10.22% | -0.93% | -6.06% | – | –
56 | Cc1nc(NCc2ccccc2)c2cnn(-c3ccccc3)c2n1 | 15.01% | -0.57% | -3.46% | – | –
57 | Cn1cc(C(=O)NN)c2ccccc21 | 3.16% | 4.47% | 7.89% | – | –
58 | COC(=O)C(=Cc1ccc(OC)cc1)NC(C)=O | 12.98% | -0.11% | -2.55% | – | –
59 | CCOC(=O)c1c(C)nc2nc3c(c(N)c2c1-c1ccc(Cl)cc1)CCCCC3 | 1.2% | -0.36% | -57.83% | – | –
60 | N#Cc1cc(C#N)c(N2CCCC2)nc1N | 16.35% | 1.23% | -54.35% | – | –
61 | COc1ccc(C2c3c(ccc4ccccc34)OC(=NBr)C2(Br)C#N)cc1 (stereo not drawn) | 26.17% | 10.1% | -63.65% | – | –
62 | N#Cc1cc2c(N)n[nH]c2nc1N | 6.95% | 0.04% | -4.92% | – | –
63 | C=C1CN(C)c2c(C#N)cc(C#N)c(=N)n21 | 9.83% | 2.03% | -52.46% | – | –
64 | CCOC(=O)c1c[nH]c2ccc(OC)cc12 | 1.49% | 3.61% | -7.29% | – | –
65 | CCOC(=O)c1cc2cc(O)ccc2n1C(=O)OC(C)(C)C | 2.98% | 1.56% | -9.8% | – | –
66 | Nc1n[nH]c2c1C(c1ccccc1)CC(=O)N2 (stereo not drawn) | 23.2% | 1.67% | -57.28% | – | –
67 | CSC1=NC2(CC2c2ccccc2)C(=O)N1 (stereo not drawn) | 20.57% | -0.24% | 1.03% | – | –
68 | O=C(NN=Cc1c[nH]c2ccccc12)c1cccc2ccccc12 | 12.1% | 1.76% | -3.56% | – | –
69 | CNC(=O)NC1(C(=O)O)CC1c1ccccc1 (stereo not drawn) | 13.01% | 0.9% | -2.43% | – | –
70 | CC(=O)NC(=Cc1ccccc1)C(=O)O | 19.96% | 2.49% | -0.91% | – | –
71 | CC(=O)n1cc(/C=C2\N=C(c3ccccc3)OC2=O)c2ccccc21 | 0.98% | 1.66% | -2.55% | – | –
72 | CC(=O)Oc1ccc(C=C2N=C(c3ccccc3)OC2=O)cc1 | -12.75% | -0.21% | -12.33% | – | –
73 | N#Cc1c(N)nc(N2CCOCC2)c(C#N)c1-c1ccccc1 | 3.68% | 1.23% | -3.16% | – | –
74 | COc1ccccc1[C@H]1c2c(ccc3ccccc23)O/C(=N\Br)[C@@]1(Br)C#N | 5.34% | 8.63% | -5.55% | – | –
75 | N#Cc1c(N)nc(NCCCC2CCN(Cc3ccccc3)CC2)c(C#N)c1-c1ccccc1 | 32.61% | 1.5% | -34.35% | – | –
76 | CC1Cc2c(Cl)nc3nc4c(c(N)c3c2NC1=O)CCCC4 (stereo not drawn) | 8.15% | 2.83% | -81.78% | – | –
